TRHR ag: TRH receptor (human) agonism; P34981; TRHR cells, calcium flux fluo-8, FDSS agonist mode; activation, % at 2 µM; 360,000 tested, 0.18% active
Target sequence (P34981 whole entry, looked up): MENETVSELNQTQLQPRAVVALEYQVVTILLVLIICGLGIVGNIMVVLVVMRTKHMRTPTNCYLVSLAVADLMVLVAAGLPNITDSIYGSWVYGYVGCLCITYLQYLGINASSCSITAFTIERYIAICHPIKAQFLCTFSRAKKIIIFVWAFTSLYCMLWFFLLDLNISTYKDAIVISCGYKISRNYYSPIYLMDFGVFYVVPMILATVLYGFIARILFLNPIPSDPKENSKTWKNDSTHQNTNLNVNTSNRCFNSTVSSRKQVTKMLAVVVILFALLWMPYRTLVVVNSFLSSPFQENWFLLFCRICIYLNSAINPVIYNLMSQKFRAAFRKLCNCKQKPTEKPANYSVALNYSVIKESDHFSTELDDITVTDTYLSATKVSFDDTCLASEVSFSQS
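TRHR-expressing cells loaded with fluo-8 calcium dye; 23 nL library compound pin-transferred, kinetic FDSS fluorescence (Ex 480/Em 530) recorded about 180 s for agonist-induced calcium release, before a 10 nM TRH EC20 addition for potentiator mode.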
TRHR enhancer: allosterically enhances the human TRH receptor | P34981 | TRHR cells, fluo-8 calcium fluorescence, EC20 TRH enhancement | enhancement, % at 2 µM | 360,000 tested, 0.66% active | AID 493056; in the data active = enhancement above about 30%
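TRHR-expressing cells loaded with fluo-8 calcium dye were read kinetically (ex 480/em 530) during compound addition, then stimulated with an EC20 of TRH (10 nM final). Enhancement of the Gq-mediated intracellular calcium response was scored.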
D1 antag: blocks dopamine activation of the human D1 receptor; P21728; HEK293 TREx D1 cells, calcium flux, dopamine EC80; hits give low values; activity change, negative = inhibition, % at 10 µM; 360,000 tested, 3.2% active; AID 504652; in the data active = activity change below about -30%
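Tetracycline-induced HEK293 Trex D1 cells, force-coupled to calcium, dye-loaded; compounds added and read 180 s, then EC80 dopamine added and calcium flux tracked kinetically another 180 s.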
D1 ag: activates the human D1 dopamine receptor; P21728; HEK293 T-REx D1 cells, calcium flux, agonist mode; activation, % at 2 µM; 360,000 tested, 1% active
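Agonism was scored from calcium flux recorded over 180 s (1 read/s) after pintool compound addition, following a 10-cycle baseline. Cells were inducible force-coupled HEK293 TREx D1, plated overnight at 30 C and loaded with no-wash calcium dye.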
LDHA inh: inhibitors of human lactate dehydrogenase A; AID 1347041; purified LDHA, NADH/diaphorase-resazurin fluorescence; hits give low values; activity change, % (values are at about 110 or 230 µM); 480,000 tested, 0.15% active; P00338; in the data active = activity change below about -30%
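Resorufin fluorescence (ex540/em590), read at 0 and 20 min after diaphorase/resazurin addition, reports the NADH left after a 5 min room-temperature reaction of 2 nM human LDH5 with 0.06 mM NADH and 0.2 mM pyruvate.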
D1 potentiator: potentiators of human D1 dopamine receptor | 360,000 tested, 0.036% active | AID 504651 | P21728 | HEK293 TREx D1 cells, calcium flux, dopamine EC20 potentiation | potentiation, % at 10 µM; in the data active = potentiation above about 30%
A number is an active result; n = inactive; x = no result given; ! = repeats disagree. Rows were chosen to be rich in hits. Some 3.6% of all compounds tested hit in one or more screens of this group. Cut-off read from the data, not from the text of the source, unless noted: active = activation above about 30%; inactive = the rest.

SMILES	TRHR ag	TRHR enhancer	D1 antag	D1 ag	LDHA inh	D1 potentiator
CSCCC(NC(=O)c1ccccc1)C(=O)OCC(=O)c1ccc[nH]1 (stereo not given)	n	n	n	n	n	n
Cc1ccc(S(=O)(=O)NCCC(=O)N2CCCCCC2)cc1	n	n	-36	n	n	n
COc1ccc2nc(-c3ccccc3)cc(OC)c2c1	n	n	-60.5	n	n	n
Cc1cccc(-c2noc(-c3ccc(I)cc3)n2)c1	x	x	x	x	n	x
Cc1ccccc1NC(=O)c1sc2nc(-c3ccncc3)ccc2c1N	n	n	n	48	n	n
CC(C)c1ccc(CNc2nc(-c3ccco3)nn2S(=O)(=O)c2ccccc2)cc1	n	n	n	n	n	n
Cc1c(C(=O)Nc2ccc3nc(N4CCOCC4)sc3c2)oc2ccccc12	n	n	-43	n	n	n
COc1ccc(-c2noc(CN(C)C3CCOCC3)n2)cc1	n	32	n	n	n	n
CCOC(=O)N1CCN(Cc2nc3c(c(=O)n(C)c(=O)n3C)n2Cc2cccc(Cl)c2)CC1	x	x	x	x	n	x
CCCN1C2CCCC1CC(NC(=O)c1ccccc1OCC)C2 (stereo not given)	n	n	-81	n	n	n
O=C(c1ccc(CS(=O)Cc2ccccc2Cl)o1)N1CCN(c2cccc(Cl)c2)CC1 (stereo not given)	n	n	-45.0	n	n	n
Cc1c(CC(=O)NCC(=O)O)c(=O)oc2cc3occ(-c4ccccc4)c3cc12	n	n	n	n	-84.9	n
O=C(CNc1cc(S(=O)(=O)N2CCCC2)ccc1OCC(F)(F)F)Nc1ccc(SC(F)F)cc1	n	n	-51	n	n	n
COC(=O)COc1cc2occ(-c3csc(C)n3)c(=O)c2cc1C	x	x	x	x	n	x
Cc1cc2oc(C(=O)Nc3ccccc3C(F)(F)F)cc(=O)c2cc1C	x	x	x	x	n	x
NC1=NC2(CCCCC2)N=C(Nc2ccc(Br)cc2)N1	n	n	-37	n	n	n
O=C(Nc1sc2c(c1C(=O)O)CCCC2)c1cccnc1	x	x	x	x	n	x
CCc1ccc(CNCC(O)c2ccccc2)cc1 (stereo not given)	x	x	x	x	n	x
CCOC(=O)c1oc2ccccc2c1NC(=O)c1ccccc1OC	n	n	n	n	n	n
Cc1[nH][nH]c(=O)c1C(c1c(C)[nH][nH]c1=O)c1cn(Cc2ccc(Cl)c(Cl)c2)c2ccccc12	n	n	n	n	n	n
CC(C)CC(=O)Nc1nnc(SCC(=O)Nc2nccs2)s1	n	n	-35	n	n	n
COc1cc(NC(=O)CCNS(=O)(=O)c2ccc3c(c2)CCN3C(=O)C2CC2)cc(OC)c1	n	46	n	n	n	n
Cn1cc(CN2CCCC(CO)(Cc3ccccc3)C2)c2ccccc21 (stereo not given)	n	n	n	n	n	n
CS(=O)(=O)c1ccc2nc(NC(=O)c3ccc(=O)[nH]c3)sc2c1	n	n	n	n	n	n
COc1ccc(-c2cc3ccc(OS(=O)(=O)c4ccccc4)cc3oc2=O)cc1	x	x	x	x	n	x
SMILES	TRHR ag	TRHR enhancer	D1 antag	D1 ag	LDHA inh	D1 potentiator
Cc1cc(C)c(S(=O)(=O)NCc2ccc3c(c2)OCO3)c(C)c1	n	n	-35.7	n	n	n
COCCCN(C(=S)Nc1cc(Cl)cc(Cl)c1)C(C)c1ccncc1 (stereo not given)	n	n	-53.1	n	n	n
O=C(Nc1ccc(-c2nc3ccccc3[nH]2)cc1)c1ccco1	n	n	-46	n	n	n
Cc1cc(C)n(-c2ccc(=O)n(CC(=O)Nc3ccc(C(C)(C)C)cc3)n2)n1	x	x	x	x	n	x
C/C(=N\NC(N)=S)c1ccc(C2CCCCC2)cc1	x	x	x	x	n	x
O=C(O)CCCN1C(=O)/C(=C\c2ccc(-c3nc4ccccc4s3)o2)SC1=S	n	n	n	34.7	n	n
Cc1ccn2cc(-c3ccc(NC(=O)c4ccco4)cc3)nc2c1	n	n	-33	n	n	n
COc1ccc(NC(=O)CCN2CCN(c3ccccc3F)CC2)c(OC)c1	n	n	-36	n	n	n
CC1Cc2cc(S(=O)(=O)NCc3ccccc3Cl)ccc2N1C(=O)C1CCC1 (stereo not given)	n	n	-80	n	n	n

Compound activity deposited in PubChem BioAssay by National Center for Advancing Translational Sciences (NCATS).
